Results published in PubChem BioAssay AID1159580 (chemical genetic matrix, 2015).
Several values for one entry are separate records, joined by “and”; a condition that tells them apart may be missing. Equal entries are not always repeated. Screen size: about 5,500 compounds; about 2,000 (36%) were called active. Roughly 18% stayed inconclusive and do not appear here. Cut-off read from the data, not from the text of the source: active = normalized growth mostly below about 0.91 (no sharp cut-off); inconclusive = no clear call, values can overlap the other calls; inactive = mostly above about 0.92. This is one part of the list.

Test: chemical genetic growth profiling, strain panel (AID 1159580);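 note: tested at 20 µM; growth read once vehicle control cultures reached saturation at 30 °C; 1 = growth at the plate median or of vehicle wells; lower values mean less growth of the strain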
Details: S. cerevisiae deletion strains, growth OD

Measured: normalized growth

COP(=S)(OC)SCn1nnc2ccccc2c1=O
inactive: locus YAL013W, strain DEP1, hits give low values 0.987 | locus YAL021C, strain ccr4, hits give low values 1 | locus YAL026C, strain drs2, hits give low values 1 | locus YAL030W, strain snc1, hits give low values 1.03 | locus YBL061C, strain skt5, hits give low values 1.01 | locus YBR009C, strain hhf1, hits give low values 1 | locus YBR021W, strain FUR4, hits give low values 0.887 | locus YBR023C, strain chs3, hits give low values 0.997 | locus YBR171W, strain sec66, hits give low values 1.01 | locus YBR229C, strain ROT2, hits give low values 0.955 | locus YBR231C, strain swc5, hits give low values 1 | locus YBR279W, strain paf1, hits give low values 0.992 | locus YCL011C, strain gbp2, hits give low values 1 | locus YCL016C, strain dcc1, hits give low values 0.994 | locus YCL029C, strain bik1, hits give low values 0.974 | locus YCL061C, strain MRC1, hits give low values 0.996 | locus YCL069W, strain vba3, hits give low values 1.02 | locus YCR088W, strain abp1, hits give low values 1.02 | locus YDL005C, strain med2, hits give low values 1 | locus YDL035C, strain GPR1, hits give low values 0.921 | locus YDL040C, strain nat1, hits give low values 1.01 | locus YDL074C, strain BRE1, hits give low values 0.9 | locus YDL101C, strain DUN1, hits give low values 0.966 | locus YDL134C, strain PPH21, hits give low values 0.985 | locus YDL185W, strain tfp1, hits give low values 0.948 | locus YDL192W, strain arf1, hits give low values 0.976 | locus YDR001C, strain nth1, hits give low values 1.02 | locus YDR069C, strain doa4, hits give low values 0.96 | locus YDR101C, strain arx1, hits give low values 0.986 | locus YDR137W, strain rgp1, hits give low values 0.985 | locus YDR150W, strain NUM1, hits give low values 0.971 | locus YDR159W, strain sac3, hits give low values 0.927 | locus YDR162C, strain NBP2, hits give low values 0.963 | locus YDR195W, strain ref2 1.06 | locus YDR297W, strain sur2, hits give low values 0.998 | locus YDR318W, strain mcm21, hits give low values 0.972 | locus YDR334W, strain swr1, hits give low values 1.01 | locus YDR335W, strain msn5, hits give low values 1 | locus YDR388W, hits give low values 0.979 | locus YDR392W, strain spt3, hits give low values 1.03 | locus YDR502C, strain sam2, hits give low values 0.98 | locus YEL003W, strain gim4, hits give low values 0.984 | locus YEL037C, strain rad23, hits give low values 1.01 | locus YEL061C, strain CIN8 (second series), hits give low values 1.01 | locus YEL061C, strain CIN8, hits give low values 0.985 | locus YER015W, strain faa2, hits give low values 1 | locus YER016W, strain bim1, hits give low values 1.02 | locus YER110C, hits give low values 0.97 | locus YER111C, strain swi4, hits give low values 0.996 | locus YER155C, strain BEM2 (second series), hits give low values 0.999 | locus YER155C, strain BEM2, hits give low values 0.993 | locus YER167W, strain BCK2, hits give low values 0.989 | locus YFR010W, strain ubp6, hits give low values 0.98 | locus YGL078C, strain dbp3, hits give low values 0.997 | locus YGL086W, strain mad1, hits give low values 0.992 | locus YGL167C, strain pmr1, hits give low values 0.992 | locus YGL173C, strain kem1, hits give low values 1 | locus YGL227W, strain vid30, hits give low values 0.997 | locus YGL240W, strain doc1, hits give low values 0.904 | locus YGL248W, strain PDE1, hits give low values 0.953 | locus YGL253W, strain hxk2, hits give low values 0.993 | locus YGR078C, strain PAC10, hits give low values 0.953 | locus YGR135W, strain pre9, hits give low values 0.969 | locus YGR229C, strain SMI1, hits give low values 0.956 | locus YGR252W, strain gcn5, hits give low values 0.824 | locus YHR013C, strain ard1, hits give low values 0.913 | locus YHR027C, strain rpn1, hits give low values 1.02 | locus YHR030C, strain SLT2, hits give low values 0.973 and 0.958 | locus YHR079C, strain IRE1 (second series), hits give low values 0.983 | locus YHR079C, strain IRE1, hits give low values 0.979 | locus YHR094C, strain hxt1, hits give low values 0.99 | locus YHR129C, strain ARP1, hits give low values 0.967 | locus YHR142W, strain chs7, hits give low values 0.987 | locus YHR200W, strain rpn10, hits give low values 0.99 | locus YIL066C, strain RNR3, hits give low values 0.935 | locus YIL073C, strain SPO22, hits give low values 0.963 | locus YIL125W, strain kgd1, hits give low values 0.979 | locus YIR030C, strain dcg1, hits give low values 0.992 | locus YJL092W, strain hpr5, hits give low values 1.01 | locus YJL095W, strain BCK1 (second series), hits give low values 1 | locus YJL095W, strain BCK1, hits give low values 0.974 and 0.949 | locus YJL115W, strain asf1, hits give low values 0.991 | locus YJL129C, strain trk1, hits give low values 1.02 | locus YJL134W, strain LCB3, hits give low values 0.979 | locus YJL154C, strain vps35, hits give low values 1.02 | locus YJL164C, strain tpk1, hits give low values 0.984 | locus YJL166W, strain qcr8, hits give low values 1.01 | locus YJL168C, strain set2, hits give low values 0.982 | locus YJL187C, strain SWE1 (second series), hits give low values 0.977 | locus YJL187C, strain SWE1, hits give low values 1.01 | locus YJR043C, strain POL32, hits give low values 0.953 | locus YJR066W, strain TOR1, hits give low values 0.905
